Most compounds without a hit are left out; they make up all but 1.1% or so of the library.
SRC3 inh = human NCOA3 inhibition; Q9Y6Q9; HEK293 GAL4-SRC3 luciferase reporter, luminescence; inhibition, % at 3.6 µM; 0.17% of 360,000 active; AID 588352;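 active = inhibition above a per-campaign cutoff, the mean of all compounds plus 3 SD, cut at about 60% in these data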;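 note: 0% = DMSO-treated cells and 100% = gossypol-treated cells at 36 µM; higher means less SRC3-driven luciferase light from the GAL4 reporter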
SRC2 inh = human SRC2 (NCOA2) inhibition | Q15596 | HEK293 GAL4-SRC2 luciferase reporter, luminescence | inhibition, % at 9 µM | 0.17% of 370,000 active | AID 651957;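 active = inhibition above the mean inhibition of all tested compounds plus 3 SD, set per campaign, cut at about 52% in these data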;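 note: 0% = DMSO treated cells and 100% = cells given Gossypol at 36 µM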
NR2F2 inh = inhibitors of human COUP-TFII (NR2F2) | 0.7% of 370,000 active | inhibition, % at 8.6 µM | HEK293T NGFI-A luciferase reporter, luminescence | AID 686940;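 active = inhibition above a per-plate cutoff, mean inhibition of test wells between control levels plus 3 SD, cut at about 38% in these data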;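 note: cells cotransfected with COUP-TFII expression vector driving the NGFI-A reporter; 0% = median of COUP-TF2 test wells and 100% = reporter-only cells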
NCOA1 inh = inhibitors of human steroid receptor coactivator 1 (SRC1); Q15788; HEK293 GAL4-SRC1 luciferase reporter, luminescence; inhibition, % at 3.6 µM; 0.12% of 360,000 active; AID 588354;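 active = inhibition above the campaign mean plus 3 SD, with each screening campaign given its own cutoff, cut at about 60% in these data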;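 note: 0% = DMSO treated cells and 100% = gossypol at 36 µM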
GalR3 antag = antagonists of human GalR3. HEK293 GalR3-CNG cAMP membrane potential fluorescence; galR3 body fused to GalR1 C-terminus. inhibition, % at 3 µM. AID 651719. O60755. 0.44% of 360,000 active;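 active = inhibition above the screen-wide average plus 3 SD, cut at about 13% in these data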;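 note: forskolin and galanin both at EC90 stimulate the cells; cAMP rise reported by CNG channel membrane potential dye signal; 0% = forskolin plus galanin with DMSO and 100% = forskolin alone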
LRH-1 inv ag = NR5A2 inverse agonism in reporter assay | O00482 | HEK293T StAR-luciferase reporter, LRH-1 transfected, 24 h | inhibition, % at 3.6 µM | 0.13% of 360,000 active | AID 602396;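 active = inhibition above the mean inhibition of all tested compounds plus 3 SD, cut at about 73% in these data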;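 note: 0% = DMSO wells and 100% = reporter-only cells lacking LRH-1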
Active calls of the source: *; · = no result given; ! = not active in a repeat.

SMILES	SRC3 inh	SRC2 inh	NR2F2 inh	NCOA1 inh	GalR3 antag	LRH-1 inv ag
CC(C)OC(=O)NC(Nc1ccccc1C(=O)O)(C(F)(F)F)C(F)(F)F	4.8	0.0	-34.5	-5.2	8.4	-5.3
Cc1ccc(-c2cnc(-c3ccncc3)o2)cc1	-71.9	-18.2	-49.0	-70.8	-7.0	-78.3
C=CC(=O)Nc1ccc(Nc2nc(NC3CCC(N(C)C)CC3)nc3c2ncn3C(C)C)cc1 (stereo not drawn)	83.9*	·	·	86.3*	·	97.0*
O=C(NN=Cc1c(O)ccc2ccccc12)c1ccncc1	75.4*	40.2	-13.1	41.3	-6.3	91.0*
N#CC1=C(N)Oc2c(O)cc3ccccc3c2C1c1ccsc1 (stereo not drawn)	9.2	0.4	-7.7	-3.2	-1.0	10.2
CCC(SC1=NCCS1)C(=O)Nc1ccc(S(N)(=O)=O)cc1 (stereo not drawn)	-5.9	-19.6	19.5	-4.7	4.5	-5.1
CCN(CC)CCn1nc2c3c(cccc3c1=O)-c1ccccc1-2	-51.8	-197.6	-66.0	73.5*	-6.1	77.3*
CCOc1ccc(-c2nnn(CC(=O)NCc3ccco3)n2)cc1	-13.8	-20.6	-11.9	-38.7	-3.4	-23.4
CCc1ccc(C2=NNC(=Nc3cccc(S(=O)(=O)N(C)C)c3)SC2)cc1	14.1	23.8	40.8*	11.2	-5.1	22.3
C[C@@H](C(=O)Nc1ccc2c(c1)OCO2)n1c(=O)[nH]c2ccccc2c1=O	-13.6	-4.5	-20.5	18.6	-0.1	-5.7
COc1ccc(-c2csc3ncnc(NCCO)c23)cc1	54.3	58.6*	27.8	54.1	-0.4	11.7
COc1ccc(C(=O)Nc2cc3c4c(c2)C(C)C(=O)N4CCC3)cc1 (stereo not drawn)	-9.1	-65.6	-29.1	-44.7	-0.9	-8.6
Cc1ccc2nc(C(F)(F)F)c(C#N)c(N)c2c1	35.6	54.0*	34.0	37.8	-6.5	24.6
COC(=O)C(C)Sc1nc2c(c(=O)[nH]c(=O)n2C)n1CCCc1ccccc1 (stereo not drawn)	13.4	-7.0	-9.8	-4.3	52.7*	0.1
O=C(CCCn1cnc([N+](=O)[O-])n1)Nc1cccc(O)c1	3.1	-4.6	9.0	-9.3	0.7	12.5
Cc1nc(S(=O)(=O)N(C)c2ccccc2)c(C#N)c(C)c1Cl	31.2	53.9*	14.5	17.9	2.5	14.1
OC(CN1CCNCC1)Cn1c2ccccc2c2ccccc21 (stereo not drawn)	-8.2	-4.0	-21.1	-5.8	-12.7	0.0
COc1ccc(-c2[nH]ncc2-c2ccc3c(c2)OCCO3)c(O)c1	65.0*	49.1	22.8	67.2*	1.3	39.0
CCOc1ccccc1O[C@H](c1ccccc1)[C@H]1CNCCO1	56.9	15.4	-8.0	70.4*	-4.5	53.5
O=C(Nc1ccc(S(=O)(=O)N2CCCCC2)cc1)c1ccncc1	10.8	18.6	6.6	-8.3	-1.5	6.2
CCc1ccc(-c2nc(CS(=O)CC(=O)NCc3ccco3)c(C)o2)cc1 (stereo not drawn)	32.8	54.4*	31.6	21.3	-10.0	40.6
NC(=S)NN=Cc1nccc2c(C(F)(F)C(F)(F)C(F)(F)F)cccc12	93.3*	47.4	28.5	91.6*	-4.7	97.0*
C=CCN(CC=C)c1ncnc2[nH]ncc12	53.1	53.2*	20.5	54.7	-3.4	29.0
Cc1ccc(NC(=O)C2CCN(S(=O)(=O)c3ccc4c(c3)NC(=O)C(C)S4)CC2)cc1C (stereo not drawn)	20.8	26.0	22.2	6.4	1.0	-11.2
Cc1occc1C(=O)NNC(=O)CN1C(=O)NC(C)(c2ccccc2)C1=O (stereo not drawn)	-3.8	-8.0	-18.0	-15.7	-3.2	13.7
SMILES	SRC3 inh	SRC2 inh	NR2F2 inh	NCOA1 inh	GalR3 antag	LRH-1 inv ag
CCOCCCn1c(=N)c(S(=O)(=O)c2ccccc2)cc2c(=O)n3cc(C)ccc3nc21	-9.6	8.5	19.1	-15.5	-7.7	-19.9
CCOC(=O)C1=C(COC(=O)c2cc(OC)c(OC)c(OC)c2)NC(=O)NC1C (stereo not drawn)	0.9	-2.4	-5.7	-5.5	1.1	7.7
Cc1ccc(C2=NN(C(=O)CCl)C(c3cccs3)C2)o1 (stereo not drawn)	52.5	49.3	7.0	15.6	-1.8	6.6
COc1ccc2[nH]c3c(c2c1)CC(C)NC3=O (stereo not drawn)	52.2	35.9	31.8	66.3*	-5.6	37.2
CC(NC(=O)[C@H](NC(=O)[C@@H]1Cc2ccccc2CN1)c1ccccc1)c1ccccc1 (stereo partly drawn)	24.2	-0.7	7.8	-12.2	-6.8	1.0
C=CCN1C(=O)C(CC(=O)Nc2ccc(OC)cc2)N(Cc2ccco2)C1=S (stereo not drawn)	1.0	10.8	14.1	-1.7	-6.1	-13.9
CCN(CC)S(=O)(=O)c1ccc(C)c(NC(=O)CNc2cccc(S(=O)(=O)N3CCCC3)c2)c1	2.5	0.3	-4.4	7.7	-2.2	10.3
CC(C)(C)OC(=O)N1Cc2ccccc2C[C@H]1C(=O)NCC(=O)Nc1ccc2c(c1)OCCO2	60.2	54.3*	23.6	41.5	-0.6	36.8
CCOc1ccccc1NC(=O)C(NCC1CCCCC1)c1ccccc1 (stereo not drawn)	17.1	14.8	11.1	1.1	-4.6	6.7
COc1ccc(-n2ncc3c(N4CCCCC4)ncnc32)cc1	66.8*	·	·	64.2*	·	59.6
C=CCSc1nc2ccccc2c(=O)[nH]1	-1.7	-6.7	-11.0	5.9	3.3	-17.2
CC1Cc2ccccc2N1C(=O)CSc1ncccn1 (stereo not drawn)	12.6	6.2	5.2	-18.5	-5.0	-5.5
C=CCOC(=O)C1=C[C@@H](c2ccccc2)[C@H](CCCO)[C@@H](OCC)O1	-1.1	-14.8	6.0	6.0	-5.8	7.7
CN(c1ccccc1)S(=O)(=O)c1ccc(Cl)nc1	17.7	-54.9	14.6	7.7	-0.4	5.0
Cc1ccc(Cl)cc1NC1=C/C(=N\S(=O)(=O)c2cccs2)c2ccccc2C1=O	85.2*!	-29.4	-1.0	71.8*!	-5.9	6.5
COc1cccc(/C=N/NC(=O)c2c(C)nc3ccc(Cl)cn23)c1O	77.9*	14.7	-20.1	47.4	-5.1	89.7*
CC1CCc2nc(NC(=O)C3CC3)sc2C1 (stereo not drawn)	-64.0	-77.4	-25.4	-131.7	0.0	-95.2
COC(=O)c1cn(NC(=O)c2cc([N+](=O)[O-])ccc2F)c(=O)c2ccccc12	78.1*	59.0*	28.4	69.5*	-3.5	76.4*
Cc1ccc(NC2=C/C(=N\S(=O)(=O)c3cccs3)c3ccccc3C2=O)c(C)c1	70.0*	·	·	67.3*	·	39.9
CCCCCCCCC[n+]1cccc2c3ccccc3ccc21	71.3*	·	·	57.9	·	95.8*
C=CCn1cc(/C=C/c2cc[n+](C)cc2)c2ccccc21	18.2	12.8	49.5*	13.5	-10.3	38.3
COc1ccc(C(=O)N/C(=C\c2ccccc2)C(=O)Nc2cccc(C(=O)O)c2)cc1	5.1	0.9	5.1	-11.7	-10.2	-9.4

Assay outcomes deposited in PubChem BioAssay by The Scripps Research Institute Molecular Screening Center.
